From PubChem BioAssay (NCI) come the findings set out here.

Structures are written as SMILES. Compounds without any hit were thinned out: in the full panel of roughly 83,000, 20% have a hit.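 Each cell line was grown in a 96-well plate and treated with one concentration of compound for 48 hours. Values below 10 were considered active.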 Unmarked numbers belong to inactive results. The source made the active and inactive calls.

The subject of this experiment is HL-60(TB) leukemia. Kind of experiment: NCI-60 one-dose screen, 48 h (100 = growth as untreated, 0 = no growth, -100 = all killed). The following applies: 10 µM unless noted.
With `Cc1c(F)cc(C(N)=O)cc1NCC(=O)Nc1ccc([N+](=O)[O-])cc1`, the growth was 132%.

With `Brc1ccc(-c2cc(-c3ccc4c(c3)OCCO4)n[nH]2)s1`, the growth was 3.16% (active). The same measure for `O=C(CN1CCOCC1)NNc1ncnc2ccccc12`: 53%. The same measure for `COc1ccc(CCOc2cc3c(cc2OC)CCN(C(=O)NCc2cocn2)C3c2ccc(C)cc2C)cc1` (stereo not given): 5.9% (active); for `Clc1ccc(-c2nc3ccc(/C(=N\N=C\c4ccccc4)c4ccccc4)cc3[nH]2)cc1`: 73.3%; for `CCOC(=O)c1c(NCC(=O)Nc2cccc([N+](=O)[O-])c2)sc2c1CCCC2`: 1.42% (active). The same measure for `Nc1nc(-c2cccc([N+](=O)[O-])c2)c(N=Nc2ccc([N+](=O)[O-])cc2Cl)s1`: 6.8% (active); for `CS(=O)(=O)Nc1cc(-c2ccc3ncc(C#N)c(NCc4ccccc4F)c3c2)cnc1Cl`: 5.25% (active); for `COc1ccc(NC(=O)[C@H](C)NC(=O)OC(C)(C)C)cc1C(=O)Nc1cccc(-c2cc(=O)c3c(OC)c(OC)c(OC)cc3o2)c1`: 2.88% (active). Consider `O=c1c2c(O)cccc2oc2c3c(cc(O)c12)O[C@H]1OC=C[C@@H]31`, for which the growth is 89.7%. For the compound `CC(C)SC1=NC(=C(C(=N1)NC2=ClC=CC=C2)C#N)C3=CC=CC=C3`, the growth was 84.5%. The same measure for `Cc1ccc(S(=O)(=O)N(CC[C@@H]2C[C@H]2c2cc3ccccc3o2)S(=O)(=O)c2ccc(C)cc2)cc1`: 64.6%; for `Oc1[nH]c2ccc(Cl)cc2c1N=Nc1nc(N=Nc2c(O)[nH]c3ccc(Cl)cc23)nc(N2CCCCC2)n1`: 71.5%; for `COc1ccc(C2CC(c3ccc(Nc4nc(NCCO)nc(N5CCOCC5)n4)cc3)=Nc3c(N)nc(N)nc3N2)cc1` (stereo not given): 90.9%. The same measure for `Nc1nc(-c2cccc([N+](=O)[O-])c2)c(N=Nc2cccc([N+](=O)[O-])c2)s1`: 118%; for `C#C[C@]1(O)CC[C@H]2[C@@H]3CC=C4c5sc(-c6ccc(F)cn6)nc5CC[C@]4(C)[C@H]3CC[C@@]21C`: 8.65% (active); for `N#Cc1nc(-c2ccccc2)oc1S(=O)(=O)N1CCCCC1`: 10.5%. The same measure for `CC1=C(C)C(=O)C(Nc2cccc(C)c2)=C(Br)C1=O`: 37%.

Take `COc1ccc(-c2nc3ccc(-c4nnc(SCC(=O)Nc5ccc(C(=O)/C=C/c6ccccc6)cc5)o4)cc3[nH]2)cc1OC`: the growth is 100%. The same measure for `O=C(c1ccc(Cl)cc1)C1[C@H](c2ccc(Cl)cc2)[C@@H](c2ccccc2)NC12C(=O)Nc1ccccc12` (stereo not given in full): 49.3%. The same measure for `CCCCCCCn1cc2c(NCCc3ccccc3)ncnc2n1`: 106%; for `CC(=O)Nc1ccc(NC(=O)Nc2cccc(-c3nc(-c4ccc(NC(=O)c5cccs5)cc4Cl)no3)c2)cc1C(F)(F)F`: 5.88% (active); for `O=C(CSc1nc2sc3c(c2c(=O)n1-c1ccc(Cl)cc1)CCCC3)N/N=C/c1ccc(F)cc1`: 97.9%. Take `COc1cc(/C=N/n2cnc3oc(-c4ccccc4)cc3c2=N)cc(CN2CCCC2)c1O`: the growth was 64.9%. The same measure for `CCCCN1C(=O)/C(=c2\sc3n(c2=O)C2C(NN=3)N(CC)C(=O)N2CC)c2cc(C)ccc21` (stereo not given): 93.2%; for `Cn1ccnc1C(=O)/C=C/c1ccc(NC(=O)Nc2ccc(Cl)cc2)cc1`: 44.2%.

For the compound `C#CCN(C)CCCOc1ccc(NCc2ccc(C(=O)NO)cc2)cc1Cl`, the growth was 12%.

For `COc1ccc(-c2nnc(SCc3ccc(O)c4ncccc34)n2-c2ccccc2)cc1`, the growth is 10.9%. With `Cc1cccc2sc(/N=C(\N)C(Br)Br)nc12`, the growth was 0.778% (active). The same measure for `CNc1ncc2cc(-c3ccc(-c4ncccc4F)cc3Cl)c(=O)n(CC3OCC(N)CO3)c2n1` (stereo not given): 20.5%; for `O=C1[C@H]2Cc3c([nH]c4ccccc34)[C@@H](c3c(Cl)cccc3Cl)N2C(=O)CN1C1CCN(Cc2ccccc2)CC1`: 65.7%. The same measure for `N/C(=N\C(N)=N\c1nc2ccccc2s1)c1cccc(F)c1`: 83% [5 µM]; for `Cn1ccnc1C(=O)/C=C/c1ccc(CNC(=O)c2ccc(Cl)cc2)cc1`: -25.5% (active); for `C[C@H](CCC(=O)NCc1ccc(C(=O)Nc2ccccc2N)cc1)[C@H]1CC[C@H]2[C@@H]3[C@@H](O)C[C@@H]4C[C@H](O)CC[C@]4(C)[C@H]3CC[C@]12C`: 0.73% (active). On to `COC(=O)C(Cc1ccccc1)NS(=O)(=O)/N=C1\NC(=O)NC1=C(Cl)Cl` (stereo not given), for which the growth is 96.1%. With `COc1ccc2c(c1)c(-c1nc(N)nnc1-c1c[nH]c3ccccc13)cn2C`, the growth is 3.5% (active). The same measure for `CC(=NNc1ncnc2ccccc12)c1ccc(S(C)(=O)=O)cc1`: 98.9%; for `CC(Nc1c(C#N)cnc2ccc(-c3cncc(O)c3)cc12)c1ccccc1` (stereo not given): 3.91% (active); for `Cc1ccc2c(n1)C(=O)C(Cl)=C(Nc1cccc(C(F)(F)F)c1)C2=O`: 32.3%.

As for `CC(C)C(/C=C/c1[nH]ncc1-c1cc(Cl)ccc1O)N1CCOCC1` (stereo not given), the growth was 93.5%.
